A short description of experiment [1]: hit retest on RPL19A-GFP reporter strain – cell-based, S. cerevisiae, flow cytometry, cherry picks, mother/daughter gates, confirmation (AID 2270;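 active = GFP response below 50% of the DMSO control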). The following applies: 3 h, at 10 µM, stronger effect = lower value, 100 = same GFP as DMSO wells. On the technique in general: Flow cytometry measures light scatter and fluorescence of single cells or particles in a stream.

Experiment [2] is described as follows: yeast TOR pathway reporter LAP4-GFP change – cell-based, cherry picks, flow cytometry, mother/daughter gates, confirmation (AID 2271;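 active = GFP response above 150% of the DMSO control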;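 note: ratio of sample to DMSO plate mean so 100% equals DMSO level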). The following applies: S. cerevisiae LAP4-GFP strain, 3 h, at 10 µM, stronger effect = higher value, 100 means same as DMSO control.
A short description of experiment [3]: TOR pathway reporter MEP2-GFP, retest of hits – S. cerevisiae, flow cytometry GFP, cherry picks, confirmation (AID 2272;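 active = GFP response above 150% of the DMSO control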;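 note: ratio of well signal to plate DMSO mean so 100% equals DMSO level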). The following applies: S. cerevisiae MEP2-GFP strain, 3 h, at 10 µM, stronger effect = higher value.
Experiment [4] in a line: yeast AGP1-GFP fluorescence change, single-dose – cell-based, flow cytometry, S. cerevisiae, cherry picks, confirmation (AID 2273).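 Note: median GFP channel fluorescence over the whole cell population gate.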 The note with it: S. cerevisiae AGP1-GFP strain, 3 h, at 10 µM.
Experiment [5] is described as follows: TOR pathway CIT2 reporter hit retest – S. cerevisiae, GFP fusion, cherry picks, mother/daughter gates, confirmation (AID 2274). The note with it: S. cerevisiae CIT2-GFP strain, flow cytometry, 3 h, at 10 µM, stronger effect = higher value.
Setting [6] is: measured here: daughter cell gate.
[7] abbreviates: measured here: mother cell gate.
[8] abbreviates: measured here: daughter cell gate response.
Where [9] appears, read: measured here: mother cell gate response.

Active and inactive are the calls of the source.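 Rule for the calls, unless noted: active = GFP response above 150% of the DMSO level; inconclusive = fewer than 70 events counted for a yeast strain; inactive = the rest.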

As for `COc1ccc(-c2nnc(NC(=O)c3ccc([N+](=O)[O-])o3)o2)c(OC)c1`, the GFP response vs DMSO in experiment [1] was 101% (inactive); in experiment [1] (setting [6]), 100%; in experiment [1] (setting [7]) it was 101%; in experiment [3], 100% (inactive). Also, the GFP response relative to DMSO in experiment [2] is 95.4% (inactive); in experiment [2] (setting [8]), 92.8%; in experiment [2] (setting [9]), 96.1%. The GFP response, % of DMSO in experiment [4] was 98% (inactive); in experiment [5], 105% (inactive); in experiment [5] (setting [6]), 105%; in experiment [5] (setting [7]) it was 103%.
Consider `COc1ccc(N2C(=O)C(Cl)=C(Oc3cccc(OC)c3)C2=O)cc1`, for which the GFP response vs DMSO is 90.9% (inactive) in experiment [1], 76.4% in experiment [1] (setting [6]), 79.9% in experiment [1] (setting [7]) and 105% (inactive) in experiment [3]. The GFP response relative to DMSO in experiment [2] is 218% (active); in experiment [2] (setting [8]) it was 203%; in experiment [2] (setting [9]) it was 227%. In addition, the GFP response, % of DMSO in experiment [4] was 110% (inactive); in experiment [5], 98.4% (inactive); in experiment [5] (setting [6]), 93.7%; in experiment [5] (setting [7]), 80.8%.
As for `COC(=O)c1ccccc1Sc1ncnc2onc(C)c12`, the GFP response vs DMSO in experiment [1] is 101% (inactive); in experiment [1] (setting [6]), 100%; in experiment [1] (setting [7]) it was 101%; in experiment [3] it was 120% (inactive). The GFP response relative to DMSO was 111% (inactive) in experiment [2], 106% in experiment [2] (setting [8]) and 112% in experiment [2] (setting [9]). Also, the GFP response, % of DMSO in experiment [4] was 93.2% (inactive); in experiment [5], 108% (inactive); in experiment [5] (setting [6]), 106%; in experiment [5] (setting [7]), 107%.
In the case of `Cc1cc(C)c(C(=O)COC(=O)c2ccc([N+](=O)[O-])o2)cc1C`, the GFP response vs DMSO in experiment [1] was 100% (inactive); in experiment [1] (setting [6]), 102%; in experiment [1] (setting [7]), 98.2%; in experiment [3], 101% (inactive). Moreover, the values for the GFP response relative to DMSO in experiment [2], in experiment [2] (setting [8]) and in experiment [2] (setting [9]) were 102% (inactive), 102% and 104%, respectively. Moreover, the GFP response, % of DMSO is 105% (inactive) in experiment [4], 100% (inactive) in experiment [5], 101% in experiment [5] (setting [6]) and 97.1% in experiment [5] (setting [7]).
Turning to `Cn1c(=O)c2ccccc2n(Cc2cccc(F)c2)c1=O`, the GFP response vs DMSO in experiment [1] is 97.6% (inactive); in experiment [1] (setting [6]) it was 97.8%; in experiment [1] (setting [7]), 97.3%; in experiment [3], 103% (inactive). Besides, the figures for the GFP response relative to DMSO in experiment [2], in experiment [2] (setting [8]) and in experiment [2] (setting [9]) were 104% (inactive), 101% and 105%, respectively. Moreover, the GFP response, % of DMSO was 101% (inactive) in experiment [4], 94.4% (inactive) in experiment [5], 95.8% in experiment [5] (setting [6]) and 93.8% in experiment [5] (setting [7]).
With `COc1ccc(N=Nc2ccc(O)c3ncccc23)cc1`, the GFP response vs DMSO in experiment [1] was 99.5% (inactive); in experiment [1] (setting [6]), 100%; in experiment [1] (setting [7]), 98.8%; in experiment [3], 116% (inactive). Besides, the GFP response relative to DMSO in experiment [2] was 199% (active); in experiment [2] (setting [8]), 189%; in experiment [2] (setting [9]), 200%. Also, the GFP response, % of DMSO in experiment [4] is 94.5% (inactive); in experiment [5] it was 109% (inactive); in experiment [5] (setting [6]), 113%; in experiment [5] (setting [7]), 103%.
With `CCOC(=O)CSC1=NC(=O)/C(=C/c2ccc(OC)cc2)S1`, the GFP response vs DMSO was 100% (inactive) in experiment [1], 92.5% in experiment [1] (setting [6]), 98.2% in experiment [1] (setting [7]) and 103% (inactive) in experiment [3]. For the same molecule, the values for the GFP response relative to DMSO in experiment [2], in experiment [2] (setting [8]) and in experiment [2] (setting [9]) were 154% (active), 139% and 159%, respectively. Also, the GFP response, % of DMSO was 102% (inactive) in experiment [4], 79.7% (inactive) in experiment [5], 79.4% in experiment [5] (setting [6]) and 71.8% in experiment [5] (setting [7]).
For the molecule `O=C(c1ccccc1Br)N1CCN(c2ccccc2)CC1`, the GFP response vs DMSO is 104% (inactive) in experiment [1], 106% in experiment [1] (setting [6]), 105% in experiment [1] (setting [7]) and 109% (inactive) in experiment [3]. In addition, the figures for the GFP response relative to DMSO in experiment [2], in experiment [2] (setting [8]) and in experiment [2] (setting [9]) were 93.8% (inactive), 92.5% and 97.2%, respectively. In addition, the GFP response, % of DMSO in experiment [4] was 94.3% (inactive); in experiment [5], 93.9% (inactive); in experiment [5] (setting [6]), 94.8%; in experiment [5] (setting [7]), 94.4%.
As for `COc1ccc(C(=O)NC(=S)NNC(=O)c2cnccn2)cc1`, the GFP response vs DMSO in experiment [1] was 99.3% (inactive); in experiment [1] (setting [6]), 91.3%; in experiment [1] (setting [7]) it was 96%; in experiment [3], 114% (inactive). The GFP response relative to DMSO in experiment [2] is 285% (active); in experiment [2] (setting [8]), 176%; in experiment [2] (setting [9]) it was 262%. The GFP response, % of DMSO in experiment [4] was 95.2% (inactive); in experiment [5] it was 104% (inactive); in experiment [5] (setting [6]), 96.4%; in experiment [5] (setting [7]) it was 93.3%.
For `CC(=O)OCC(=O)[C@@]1(O)CC[C@H]2[C@@H]3CCC4=CC(=O)CC[C@]4(C)[C@H]3C(=O)C[C@@]21C`, the GFP response vs DMSO in experiment [1] was 102% (inactive); in experiment [1] (setting [6]), 100%; in experiment [1] (setting [7]), 103%; in experiment [3], 100% (inactive). In addition, the GFP response relative to DMSO in experiment [2] is 101% (inactive); in experiment [2] (setting [8]), 102%; in experiment [2] (setting [9]), 102%. For the same molecule, the GFP response, % of DMSO in experiment [4] is 100% (inactive); in experiment [5], 97.8% (inactive); in experiment [5] (setting [6]) it was 96.5%; in experiment [5] (setting [7]) it was 97.7%.
In the case of `O=C1c2ccsc2SCCN1Cc1c(F)cccc1Cl`, the GFP response vs DMSO in experiment [1] is 92.8% (inactive); in experiment [1] (setting [6]), 90.7%; in experiment [1] (setting [7]), 93.9%; in experiment [3], 96.8% (inactive). For the same molecule, the GFP response relative to DMSO in experiment [2] was 112% (inactive); in experiment [2] (setting [8]), 110%; in experiment [2] (setting [9]), 113%. In addition, the GFP response, % of DMSO in experiment [4] is 99% (inactive); in experiment [5] it was 98.8% (inactive); in experiment [5] (setting [6]), 99.2%; in experiment [5] (setting [7]), 98.1%.
With `Cc1cc(Cl)ccc1N=c1ssnc1Cl`, the GFP response vs DMSO in experiment [1] was 92.2% (inactive); in experiment [1] (setting [6]) it was 94.2%; in experiment [1] (setting [7]), 86.5%; in experiment [3], 109% (inactive). The results for the GFP response relative to DMSO in experiment [2], in experiment [2] (setting [8]) and in experiment [2] (setting [9]) were 133% (inactive), 114% and 145%, respectively. The GFP response, % of DMSO in experiment [4] is 97.3% (inactive); in experiment [5], 102% (inactive); in experiment [5] (setting [6]), 103%; in experiment [5] (setting [7]), 101%.
With `CNc1cc(CSC)nc(SCc2ccc(Cl)cc2Cl)n1`, the GFP response vs DMSO in experiment [1] was 93.5% (inactive); in experiment [1] (setting [6]), 88.6%; in experiment [1] (setting [7]), 96.1%; in experiment [3], 102% (inactive). For the same molecule, the GFP response relative to DMSO was 125% (inactive) in experiment [2], 118% in experiment [2] (setting [8]) and 131% in experiment [2] (setting [9]). Besides, the GFP response, % of DMSO is 90.4% (inactive) in experiment [4], 88.3% (inactive) in experiment [5], 86.2% in experiment [5] (setting [6]) and 89% in experiment [5] (setting [7]).
With `CN(O)/C=c1/ccc2c(n1)C(=O)C=CC=2`, the GFP response vs DMSO in experiment [1] is 105% (inactive); in experiment [1] (setting [6]), 108%; in experiment [1] (setting [7]), 100%; in experiment [3], 115% (inactive). In addition, the figures for the GFP response relative to DMSO in experiment [2], in experiment [2] (setting [8]) and in experiment [2] (setting [9]) were 192% (active), 170% and 188%, respectively. Besides, the GFP response, % of DMSO in experiment [4] was 93.2% (inactive); in experiment [5] it was 167% (active); in experiment [5] (setting [6]), 150%; in experiment [5] (setting [7]), 161%.
